Measured values as given in PubChem BioAssay (NCI).
Several values for one entry are separate records, joined by “and”; a condition that tells them apart may be missing. Identical values can stand only once. This is part of a sample that, as a whole, favours compounds with a hit. Of some 79,000 tested, about 15% had one in any assay. More than one record can exist for a structure, and the calls need not agree. Activity calls are given as the source filed them. Cut-off read from the data, not from the text of the source: active = growth inhibition above about 70%; inactive = the rest.

Tests used:
[1] = NCI Yeast Anticancer Drug Screen. Data for the mec2-1 strain (AID 157); conditions: S. cerevisiae mec2-1 strain, stronger effect = higher value
Outline: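 Using mec2-1 yeast: add compound, measure growth, express inhibition versus vehicle-treated cultures.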

[2] = NCI Yeast Anticancer Drug Screen. Data for the rad14 strain (AID 159);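 note: 0% = growth of vehicle-treated control cultures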; conditions: S. cerevisiae rad14 strain growth inhibition, stronger effect = higher value
Outline: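 A mutant yeast strain defective in DNA damage repair is treated with compound; inhibition of its growth is scored against untreated, vehicle-exposed cultures.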

[3] = NCI Yeast Anticancer Drug Screen. Data for the sgs1 mgt1 strain (AID 161);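 note: 0% = growth of cultures given vehicle only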; conditions: S. cerevisiae sgs1 mgt1 strain, stronger effect = higher value
Outline: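 Percent growth inhibition was derived by comparing compound-exposed mutant yeast with vehicle-exposed cultures. The strain carries alterations in DNA damage repair.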

[4] = NCI Yeast Anticancer Drug Screen. Data for the CLN2oe strain (AID 163);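 note: 0% = growth of vehicle-only control cultures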; conditions: S. cerevisiae CLN2oe strain, stronger effect = higher value
Outline: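 Whole-cell yeast growth assay. A strain engineered for altered cell-cycle control received compound, and inhibition relative to vehicle-treated cultures was recorded.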

[5] = NCI Yeast Anticancer Drug Screen. Data for the cln2 rad14 strain (AID 165);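 note: 0% = growth equal to vehicle treated cultures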; conditions: S. cerevisiae cln2 rad14 strain, stronger effect = higher value
Outline: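 Yeast strain cln2 rad14, bearing defects in cell cycle control and DNA repair, serves as the test system; values reflect growth inhibition compared with vehicle.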

[6] = NCI Yeast Anticancer Drug Screen. Data for the bub3 strain (AID 167); conditions: S. cerevisiae bub3 mutant strain, stronger effect = higher value
Outline: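 Steps: expose the mutant yeast strain to compound; grow alongside vehicle-treated cultures; measure growth; express inhibition against the vehicle cultures.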

[7] = NCI Yeast Anticancer Drug Screen. Data for the wt2 strain (AID 169);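 note: 0% = growth of vehicle-treated yeast cultures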; conditions: S. cerevisiae wt2 strain growth inhibition, stronger effect = higher value
Outline: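 Treated yeast vs. vehicle-treated yeast: growth inhibition determined.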

[8] = NCI Yeast Anticancer Drug Screen. Data for the mlh1 strain (AID 171);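 note: 0% = growth of vehicle-treated control cultures of the same strain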; conditions: S. cerevisiae mlh1 strain growth inhibition, stronger effect = higher value
Outline: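 A yeast strain with a defined genetic lesion serves as the test organism. Cultures receive compound or vehicle, and growth is measured.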

[9] = NCI Yeast Anticancer Drug Screen. Data for the sgs1 strain (AID 173);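 note: 0% = growth of vehicle-only control cultures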; conditions: S. cerevisiae sgs1 mutant, stronger effect = higher value
Outline: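 A genetically defined yeast mutant is incubated with the test compound, and its growth is compared to that of the same strain given vehicle.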

[10] = NCI Yeast Anticancer Drug Screen. Data for the mlh1 rad18 strain (AID 175); conditions: S. cerevisiae mlh1 rad18 strain growth inhibition, stronger effect = higher value
Outline: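 Steps: expose repair-defective yeast to compound; measure growth; express inhibition against vehicle-treated controls.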

[11] = NCI Yeast Anticancer Drug Screen. Data for the rad18 strain (AID 177); conditions: S. cerevisiae rad18 mutant growth inhibition, stronger effect = higher value
Outline: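 Measured value is growth inhibition of a yeast strain bearing a DNA repair alteration, referenced to vehicle-treated cells.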

[12] = NCI Yeast Anticancer Drug Screen. Data for the rad52 strain (AID 147);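 note: 0% = growth of vehicle-treated control cultures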; conditions: S. cerevisiae rad52 mutant growth inhibition, stronger effect = higher value
Outline: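 Here a repair-compromised yeast strain receives each compound; its growth is then quantified and normalised to vehicle-only controls.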

[13] = NCI Yeast Anticancer Drug Screen. Data for the wt1 strain (AID 149);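 note: 0% = growth of vehicle-treated wt1 cultures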; conditions: S. cerevisiae wt1 strain (SPY 50644) growth inhibition, stronger effect = higher value
Outline: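 Compounds are added to wt1 yeast cultures. Growth is then measured. Inhibition is expressed relative to vehicle-treated controls.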

[14] = NCI Yeast Anticancer Drug Screen. Data for the rad50EPP+ strain (AID 151);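 note: 0% = growth of vehicle-treated control cultures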; conditions: S. cerevisiae rad50 mutant strain, stronger effect = higher value
Outline: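 Read-out is yeast growth inhibition relative to vehicle; cells used were the rad50EPP+ strain.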

[15] = NCI Yeast Anticancer Drug Screen. Data for the mgt1 strain (AID 153); conditions: S. cerevisiae mgt1 mutant growth inhibition, stronger effect = higher value
Outline: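 Measured: inhibition of mgt1 yeast growth by compound, normalized to vehicle-treated cultures.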

[16] = NCI Yeast Anticancer Drug Screen. Data for the rad50 strain (AID 155);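 note: 0% = growth of vehicle-only cultures of the same strain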; conditions: S. cerevisiae rad50 strain growth inhibition, stronger effect = higher value
Outline: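 Inhibition values express reduced yeast growth in compound-treated cultures relative to vehicle-treated controls.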

[17] = at 5.0 µM (retest, dose inferred, filed as 0.5)
[18] = at 50.0 µM (retest, dose inferred, filed as 5.0)

Measured: growth inhibition

Oc1ccc2ccccc2c1CCc1c(O)ccc2ccccc12
active: [1]; at 11.0 µM 95% | [1]; at 33.0 µM 96% | [1]; [18] 95% | [1]; at 50.0 µM 96.5% | [1]; at 100.0 µM 90% | [2]; at 33.0 µM 89% | [2]; at 100.0 µM 85% | [3]; [18] 94% | [3]; at 50.0 µM 95% | [4]; at 11.0 µM 97% | [4]; at 33.0 µM 92% | [4]; at 100.0 µM 82% | [5]; [18] 92% | [5]; at 50.0 µM 88.2% | [6]; at 11.0 µM 98% | [6]; at 33.0 µM 93% | [6]; [18] 94% | [6]; at 50.0 µM 94.9% | [6]; at 100.0 µM 86% | [7]; at 100.0 µM 87% | [8]; at 11.0 µM 79% | [8]; at 33.0 µM 94% | [8]; at 100.0 µM 90% | [9]; at 33.0 µM 92% | [9]; at 100.0 µM 88% | [10]; [18] 92% | [10]; at 50.0 µM 95.2% | [11]; at 33.0 µM 91% | [11]; at 100.0 µM 85%
inactive: [1]; [17] -6% | [2]; at 1.2 µM 3% | [2]; at 3.7 µM 8% | [2]; at 11.0 µM 28% | [3]; [17] 41% | [4]; at 1.2 µM 7% | [4]; at 3.7 µM 4% | [5]; [17] 6% | [6]; at 1.2 µM -1% | [6]; at 3.7 µM 2% | [6]; [17] 45% | [7]; at 1.2 µM 7% | [7]; at 3.7 µM 16% | [7]; at 11.0 µM 38% | [7]; at 33.0 µM 66% | [8]; at 1.2 µM 5% | [8]; at 3.7 µM 8% | [9]; at 1.2 µM 7% | [9]; at 3.7 µM 19% | [9]; at 11.0 µM 51% | [10]; [17] 55% | [11]; at 1.2 µM 5% | [11]; at 3.7 µM 15% | [11]; at 11.0 µM 46%

Cc1cc(-c2cc(C)c(O)c(C(C)(C)C)c2)cc(C(C)(C)C)c1O
77.8% (active) and 65.8% (inactive): [5]; at 50.0 µM
52% (inactive) and 93% (active): [6]; [18]
active: [12]; at 100.0 µM 75% | [13]; at 100.0 µM 70% | [16]; [18] 98% and 74% | [16]; at 50.0 µM 70.5% and 77.3% | [16]; at 100.0 µM 72% | [1]; [18] 98% and 91% | [2]; at 100.0 µM 72% | [4]; at 100.0 µM 73% | [5]; [18] 81% and 91% | [10]; [18] 99% and 92% | [10]; at 50.0 µM 70.5% and 84.8% | [11]; at 100.0 µM 74%
70.2% (active) and 37.4% (inactive): [6]; at 50.0 µM
45% (inactive) and 90% (active): [3]; [18]
66.3% (inactive) and 80.8% (active): [3]; at 50.0 µM
inactive: [12]; at 1.2 µM -37% | [12]; at 3.7 µM -34% | [12]; at 11.0 µM -17% | [12]; at 33.0 µM 48% | [13]; at 1.2 µM -52% | [13]; at 3.7 µM -49% | [13]; at 11.0 µM -44% | [13]; at 33.0 µM 6% | [14]; at 1.2 µM -35% | [14]; at 3.7 µM -31% | [14]; at 11.0 µM -29% | [14]; at 33.0 µM -25% | [14]; at 100.0 µM -4% | [15]; at 1.2 µM -49% | [15]; at 3.7 µM -51% | [15]; at 11.0 µM -49% | [15]; at 33.0 µM -16% | [15]; at 100.0 µM 57% | [16]; at 1.2 µM -2% | [16]; at 3.7 µM -4% | [16]; [17] 43% and 15% | [16]; at 11.0 µM 11% | [16]; at 33.0 µM 52% | [1]; at 1.2 µM -30% | [1]; at 3.7 µM -23% | [1]; [17] 51% and -6% | [1]; at 11.0 µM -10% | [1]; at 33.0 µM -2% | [1]; at 50.0 µM 65.3% and 61.5% | [1]; at 100.0 µM 55% | [2]; at 1.2 µM -16% | [2]; at 3.7 µM -10% | [2]; at 11.0 µM -23% | [2]; at 33.0 µM 25% | [3]; [17] 10% and 18% | [4]; at 1.2 µM -51% | [4]; at 3.7 µM -62% | [4]; at 11.0 µM -42% | [4]; at 33.0 µM 15% | [5]; [17] 52% and -17% | [6]; at 1.2 µM -6% | [6]; at 3.7 µM 5% | [6]; [17] 43% and 5% | [6]; at 11.0 µM 24% | [6]; at 33.0 µM 40% | [6]; at 100.0 µM 65% | [7]; at 1.2 µM -32% | [7]; at 3.7 µM -18% | [7]; at 11.0 µM -17% | [7]; at 33.0 µM 4% | [7]; at 100.0 µM 66% | [8]; at 1.2 µM -44% | [8]; at 3.7 µM -31% | [8]; at 11.0 µM -28% | [8]; at 33.0 µM 9% | [8]; at 100.0 µM 65% | [9]; at 1.2 µM -20% | [9]; at 3.7 µM -8% | [9]; at 11.0 µM -6% | [9]; at 33.0 µM 30% | [9]; at 100.0 µM 59% | [10]; [17] 46% and 3% | [11]; at 1.2 µM -42% | [11]; at 3.7 µM -36% | [11]; at 11.0 µM -26% | [11]; at 33.0 µM 29%
